G9a block: G9a (human) methyltransferase inhibition; G9a H3K9 monomethylation, AlphaScreen, 2 h; Potency, µM (titrated, usually from 102 µM), for inactives: at the top dose activity, negative = inhibition, actives largely listed as inhibitors; actives 8.8% (n = 350,000); AID 504332; note: % is set by controls: 0 for no effect and ±100 for the full control effect; nearly all actives have a fitted effect of over 75% in size
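AlphaScreen detection with an anti-monomethyl H3K9 antibody quantified product after a 2 h room-temperature reaction containing 500 nM biotinylated H3K9 peptide, 20 µM SAM and 20 nM enzyme, which had been preincubated 15 min with compound.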
TDP1 block: TDP1 (human) enzyme inhibition. recombinant TDP1, AlphaScreen DNA substrate cleavage. actives 0.28% (n = 350,000). Q9NUW8. Potency, µM (titrated, usually from 130 µM), inactives show top-dose activity change, negative = inhibition, usual class: inhibitors. AID 485290; note: % is set by controls: 0 for no effect and ±100 for the full control effect; nearly all actives have a fitted effect of over 40% in size
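Recombinant human Tdp1 (E. coli-expressed, 1 nM final) preincubated with compounds 15 min at room temperature, then 5'-biotin/3'-phosphotyrosine-FITC DNA substrate (15 nM final) added for 5 min. AlphaScreen beads (10 ug/ml final) added 10 min; cleavage lowers signal.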
Sfp PPTase inh: inhibitors of Bacillus subtilis Sfp phosphopantetheinyl transferase; Q9F4F7; Biochemical Sfp PPTase activity, qHTS; Potency, µM, for the others: largest response in the series, negative = inhibition, usual class: inhibitors; actives 3.5% (n = 310,000); AID 1490;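 note: the enzyme is Sfp with the accession as filed and its product quenches rhodamine fluorescence; 0% = enzyme reaction without inhibitor and -100% = no enzyme wells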
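Buffer: 50 mM Hepes-Na pH 7.6, 10 mM MgCl2, 0.01% Nonidet P-40, 0.01% BSA. Enzyme 15 nM, pre-exposed to compound 15 min; substrates then added and fluorescence change tracked over 30 min.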
BAZ2B block: inhibitors of human BAZ2B bromodomain; Q9UIF8; AlphaScreen BAZ2B-H3K14Ac peptide displacement; Potency, µM (titrated, usually from 114 µM), for inactives: top-dose activity change, negative = inhibition, hits mostly inhibitors; actives 4.4% (n = 360,000); AID 504333; note: % is set by controls: 0 for no effect and ±100 for the full control effect; nearly all actives have a fitted effect of over 60% in size
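AlphaScreen luminescence quantifies BAZ2B engagement of H3K14Ac peptide; the protein and biotinylated peptide are both at 50 nM final, buffer PBS pH 7.4 with 0.01% Tween-20, all steps at room temperature.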
HP1b chromo inh: HP1-beta chromodomain-methylated histone interaction inhibition. P83916. Potency, µM (doses to about 114 µM), for inactives: at the highest dose activity change, negative = inhibition, usual class: inhibitors. AlphaScreen HP1-beta / biotin-H3K9me3 peptide binding. actives 0.56% (n = 390,000); note: nearly all actives have a fitted effect of over 70% in size
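HP1-beta protein (50 nM final) preincubated 30 min at room temperature with biotinylated H3(1-18)K9me3 peptide (50 nM) in PBS pH 7.4, 0.01% Tween-20, then compound added for 30 min. AlphaScreen streptavidin donor/nickel chelate acceptor beads (10 ug/mL final), 30 min dark, luminescence read.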
JMJD2A Tudor: JMJD2A Tudor domain (human) inhibition; actives 4.4% (n = 390,000); AID 504339; AlphaScreen JMJD2A-Tudor / H3K4me3 peptide binding; O75164; Potency, µM (series often up to 114 µM), without a hit: top-dose activity change, negative = inhibition, actives largely listed as inhibitors; note: % is set by controls: 0 for no effect and ±100 for the full control effect; nearly all actives have a fitted effect of over 50% in size
Target sequence (O75164 whole entry, looked up, the tested form may be a part): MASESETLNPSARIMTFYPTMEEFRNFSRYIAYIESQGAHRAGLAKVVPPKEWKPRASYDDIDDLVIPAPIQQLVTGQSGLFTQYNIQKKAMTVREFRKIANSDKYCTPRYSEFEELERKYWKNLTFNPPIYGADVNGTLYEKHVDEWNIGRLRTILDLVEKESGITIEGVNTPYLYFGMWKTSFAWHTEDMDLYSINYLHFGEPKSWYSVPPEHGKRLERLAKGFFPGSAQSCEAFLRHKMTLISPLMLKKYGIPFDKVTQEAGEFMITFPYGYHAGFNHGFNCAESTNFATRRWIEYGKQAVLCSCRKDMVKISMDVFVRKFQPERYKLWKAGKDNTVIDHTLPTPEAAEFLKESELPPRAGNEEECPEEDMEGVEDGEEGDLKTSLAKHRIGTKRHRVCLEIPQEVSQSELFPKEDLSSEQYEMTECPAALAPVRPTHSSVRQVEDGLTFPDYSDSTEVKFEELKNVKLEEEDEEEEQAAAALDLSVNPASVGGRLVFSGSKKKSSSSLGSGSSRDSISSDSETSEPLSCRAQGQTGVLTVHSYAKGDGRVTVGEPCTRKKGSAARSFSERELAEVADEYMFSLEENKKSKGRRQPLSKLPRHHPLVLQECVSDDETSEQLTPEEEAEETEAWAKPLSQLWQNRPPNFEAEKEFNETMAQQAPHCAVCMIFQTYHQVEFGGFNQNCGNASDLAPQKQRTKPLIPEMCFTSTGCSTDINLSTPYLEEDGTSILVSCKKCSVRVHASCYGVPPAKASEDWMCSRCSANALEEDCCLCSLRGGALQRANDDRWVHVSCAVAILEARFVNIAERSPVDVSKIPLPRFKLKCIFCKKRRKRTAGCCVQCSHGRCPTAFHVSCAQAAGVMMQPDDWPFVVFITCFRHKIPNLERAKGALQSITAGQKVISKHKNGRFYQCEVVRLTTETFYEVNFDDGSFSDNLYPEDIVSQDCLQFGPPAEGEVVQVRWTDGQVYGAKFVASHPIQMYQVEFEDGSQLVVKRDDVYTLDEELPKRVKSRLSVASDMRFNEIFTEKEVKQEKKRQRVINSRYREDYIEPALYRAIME
An asterisk follows results filed as active; ? = inconclusive; . = no result given; [ ] = dose if it differs, or a comment. Rows were chosen to be rich in hits. Some 12% of all compounds tested hit in one or more screens of this group. Calls come from the whole dose curve; as a rule, active = well fitted curve in the direction sought with a large enough effect; inconclusive = small, poorly fitted or top-dose-only effect, or another doubt; inactive = no such curve, though single readings can be large; an effect the other way counts as inactive or inconclusive. Potency is the fitted concentration of half-maximal effect.

SMILES	G9a block	TDP1 block	Sfp PPTase inh	BAZ2B block	HP1b chromo inh	JMJD2A Tudor
O=C(O)C1C2C=CC(C2)C1C(=O)Nc1ccc(Cl)c(Cl)c1 (centres undefined)	-6%	3%	6%	-9%	59%	6%
CSCc1ccc(C(=O)N2CCC(CCC(=O)N(C)Cc3ccccc3)CC2)o1	26%	3%	50µM*	3%	40%	-14%
Cc1ccc2nc(-c3ccc(NC(=O)COC(=O)c4ccc(Br)o4)cc3)sc2c1	-1%[59 µM]	1%	24%	-2%	30%	-10%
O=C(Oc1ccc(Br)cc1C(=S)N1CCCC1)c1ccccc1F	8.9µM*	4%	45µM*	-8%	-17%	-12%
Cc1ccc(/C([O-])=C(/C(=S)NCCN2CCOCC2)[n+]2ccccc2)cc1[N+](=O)[O-]	-33%[12.7 µM]	8%	20µM*	-36%	51%	-10%[11.4 µM]
Cc1cc(=O)oc2cc(OCC(=O)NCCc3ccccc3)ccc12	-1%	.	14%	-18%	15%	1%
COc1ccc(-n2nc3c(c2NC(=O)C24CC5CC(CC(C5)C2)C4)CS(=O)C3)cc1 (centres undefined)	79µM*	6%	-13%	-5%	36%	-12%
CCOc1ccc(/C=N/n2c(C)nc3ccccc3c2=O)cc1	-33%[2.33 µM]	.	-1%	-2%	57%	-15%
Cc1ccc(C)c(NC(=S)N(C)CCc2ccccn2)c1	-16%[59 µM]	-1%	-30%	-4%	36%	?
CC1(C)S[C@@H]2[C@H](NC(=O)[C@H](NC(=O)N3CCN(S(C)(=O)=O)C3=O)c3ccccc3)C(=O)N2[C@H]1C(=O)O	-37%[12.7 µM]	.	-2%	.	.	.
O=C1c2cccc(NCCCNCCO)c2C(=O)c2cccc(NCCCNCCO)c21	.	.	.	.	?	50µM*
O=c1c(-c2cc(F)cc(F)c2)nc2cnc(Oc3ccccc3)nc2n1C1CC1	-2%[12.7 µM]	.	2%	.	.	.
CCOCCc1nnc(NC(=O)C(=O)c2cc(C)n(-c3ccc(C)cc3C)c2C)s1	-45%[59 µM]	6%	.	-33%	-2%	?
Cc1ccc(Oc2c(C(F)(F)F)oc3cc(OCC(=O)NC4CCCCC4)ccc3c2=O)cc1	-8%[59 µM]	.	.	3%	17%	-4%
CN(c1ccc(C(=O)NCCSCc2ccco2)cc1)S(C)(=O)=O	-35%[59 µM]	-2%	35µM*	-28%	42%	-2%
COc1cc(C[C@H]2C(=O)OC[C@@H]2Cc2ccc(OC)c(OC)c2)ccc1O	.	12%[56.1 µM]	-11%	.	.	.
COc1ccc(-c2[nH]c(-c3ccccc3)nc2SCC(=O)NCc2ccco2)cc1OC	-28%	0%	-6%	3%	28%	-22%
COc1ccc(C(c2oc(CO)cc(=O)c2O)c2oc(CO)cc(=O)c2O)cc1OC	20µM*	-2%	-33%	50µM*	43%	?
Cc1nc(C(F)(F)F)ccc1C(=O)Nc1ccc2ccccc2n1	17%	.	14%	-2%	39%	0%
O=C(NCCCn1ccnc1)C(=O)NCC1OCCN1S(=O)(=O)c1ccc(Cl)cc1 (centres undefined)	-14%	1%	10%	13µM*	24%	79µM*
CC(C(=O)N1CCc2ccccc21)N1CCc2ccccc2C1 (centres undefined)	17%[59 µM]	-1%[56.1 µM]	-2%	4%	30%	-10%
Cn1c(C2=C(O)CN(c3ccccc3)C2=N)nc2ccccc21	-3%	7%	?	6%	27%	-19%
O=C(CCS(=O)(=O)c1cccc2nsnc12)Nc1ccc(F)cc1	10µM*	6%	.	-1%	3%	-21%
CCc1ccc(NC(=O)Cn2nnc(C(=O)NCc3ccc(C)cc3)c2N)cc1	-5%[59 µM]	-1%	.	7%[57.1 µM]	16%	-33%
Cc1ccc(Cn2ccn(Cc3ccccc3F)c(=O)c2=O)cc1	-4%[59 µM]	1%	.	-5%	29%	-18%
SMILES	G9a block	TDP1 block	Sfp PPTase inh	BAZ2B block	HP1b chromo inh	JMJD2A Tudor
Cc1ccc(CNC(=O)c2ccc3c(c2)NC(=O)CS3)cc1	38%[59 µM]	1%	1%	0%	37%	3%
CCN1/C(=C\C(=S)Nc2ccccc2)Sc2ccccc21	?	10%	20µM*	?	?	25µM*
CC(=O)Nc1ccc(NC(=O)C2CC(=O)Nc3ncnn32)cc1 (centres undefined)	8%[12.7 µM]	.	13%	-20%	42%	-11%
CC(=O)c1cccc(NC(=O)Cn2c(SCC(=O)Nc3ccc(F)cc3)nc3ccccc32)c1	16%[59 µM]	6%	.	-9%	35%	-9%
S=c1[nH]nc(CCc2ccccc2)n1-c1ccccc1	1.4µM*	8%	0%	2%	6%	11µM*
CCOc1cc(C=NN=C2c3ccccc3-c3ccccc32)ccc1O	.	.	.	.	50µM*	25µM*
C#CCOCCOCCOCCNc1nc(N2CCN(C(=O)C([C@@H](C)CC)n3cc(C(N)CO)nn3)CC2)nc(N2CCN(C(=O)C([C@@H](C)CC)n3cc(C(N)COC(=O)C(F)(F)F)nn3)CC2)n1 (some centres undefined)	.	.	.	.	21%	79µM*
COc1ccc(N2CCN(CC(=O)c3ccc(Cl)cc3)CC2)cc1	22µM*	.	-22%	?	18%	?
Cc1cc(=O)oc(C)c1C(=O)NCc1ccccn1	1.6µM*	-2%	-29%	16µM*	19%	2.5µM*
CC(C)CNC1=CC(=O)CC(c2ccco2)C1 (centres undefined)	-1%[59 µM]	.	?	?	-11%	-34%
CN(C)c1ccc(/C=C2/C(=O)Nc3ccccc32)cc1	.	27%[56.1 µM]	?	.	.	.

Compound activity deposited in PubChem BioAssay by National Center for Advancing Translational Sciences (NCATS).
